Results taken from publication PMC11006913.

How the values were obtained:
Experiment in all cases: PBM; 200 nM protein, PBS
Conditions in all cases: dsDNA, one strand shown
HESX1 [1] = biological target: HESX1 (Homo sapiens, UniProt Q9UBX0 95-180, R165K)
HESX1 [2] = biological target: HESX1 (Homo sapiens, UniProt Q9UBX0 95-180)
ALX1 [3] = biological target: ALX1 (Homo sapiens, UniProt Q15699 118-204, L144V)
ALX1 [4] = biological target: ALX1 (Homo sapiens, UniProt Q15699 118-204, L144R)
HESX1 [5] = biological target: HESX1 (Homo sapiens, UniProt Q9UBX0 95-180, R109Q)
Chain of HESX1 (Homo sapiens, UniProt Q9UBX0 95-180, R109Q) (Q9UBX0 95-180 R109Q): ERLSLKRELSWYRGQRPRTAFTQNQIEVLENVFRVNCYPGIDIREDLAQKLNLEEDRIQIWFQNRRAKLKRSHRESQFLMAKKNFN

HESX1 [6] = biological target: HESX1 (Homo sapiens, UniProt Q9UBX0 95-180, P111T)
Chain of HESX1 (Homo sapiens, UniProt Q9UBX0 95-180, P111T) (Q9UBX0 95-180 P111T): as the sequence (Q9UBX0 95-180 R109Q) above, with Q15R, P17T counted along it

HESX1 [7] = biological target: HESX1 (Homo sapiens, UniProt Q9UBX0 95-180, F115L)
Chain of HESX1 (Homo sapiens, UniProt Q9UBX0 95-180, F115L) (Q9UBX0 95-180 F115L): as the sequence (Q9UBX0 95-180 R109Q) above, with Q15R, F21L counted along it

ALX1 [8] = biological target: ALX1 (Homo sapiens, UniProt Q15699 118-204)
Chain of ALX1 (Homo sapiens, UniProt Q15699 118-204) (Q15699 118-204): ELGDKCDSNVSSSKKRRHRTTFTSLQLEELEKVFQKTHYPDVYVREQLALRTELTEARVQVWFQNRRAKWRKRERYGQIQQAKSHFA

ALX4 [9] = biological target: ALX4 (Homo sapiens, UniProt Q9H161 200-286)
Chain of ALX4 (Homo sapiens, UniProt Q9H161 200-286) (Q9H161 200-286): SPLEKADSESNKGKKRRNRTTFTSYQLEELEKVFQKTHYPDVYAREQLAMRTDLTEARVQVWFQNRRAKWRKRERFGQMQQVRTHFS

ALX4 [10] = biological target: ALX4 (Homo sapiens, UniProt Q9H161 200-286, Q225E)
Chain of ALX4 (Homo sapiens, UniProt Q9H161 200-286, Q225E) (Q9H161 200-286 Q225E): as the sequence (Q9H161 200-286) above, with Q26E counted along it

MSX2 [11] = biological target: MSX2 (Homo sapiens, UniProt P35548 130-214, R199I)
Chain of MSX2 (Homo sapiens, UniProt P35548 130-214, R199I) (P35548 130-214 R199I): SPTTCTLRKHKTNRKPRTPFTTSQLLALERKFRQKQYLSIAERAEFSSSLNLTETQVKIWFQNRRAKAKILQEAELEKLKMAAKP

MSX2 [12] = biological target: MSX2 (Homo sapiens, UniProt P35548 130-214)
Chain of MSX2 (Homo sapiens, UniProt P35548 130-214) (P35548 130-214): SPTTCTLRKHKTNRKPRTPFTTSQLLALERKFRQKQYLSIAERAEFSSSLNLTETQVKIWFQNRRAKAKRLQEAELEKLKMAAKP

MSX2 [13] = biological target: MSX2 (Homo sapiens, UniProt P35548 130-214, F161Y)
Chain of MSX2 (Homo sapiens, UniProt P35548 130-214, F161Y) (P35548 130-214 F161Y): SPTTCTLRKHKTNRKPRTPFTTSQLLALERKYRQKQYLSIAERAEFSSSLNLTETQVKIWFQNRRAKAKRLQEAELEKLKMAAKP

PRRX1 [14] = biological target: PRRX1 (Homo sapiens, UniProt P54821 80-166, F113S)
Chain of PRRX1 (Homo sapiens, UniProt P54821 80-166, F113S) (P54821 80-166 F113S): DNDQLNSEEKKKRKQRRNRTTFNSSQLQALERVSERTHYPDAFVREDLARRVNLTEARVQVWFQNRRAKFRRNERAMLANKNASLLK

PROP1 [15] = biological target: PROP1 (Homo sapiens, UniProt O75360 56-141)
Chain of PROP1 (Homo sapiens, UniProt O75360 56-141) (O75360 56-141): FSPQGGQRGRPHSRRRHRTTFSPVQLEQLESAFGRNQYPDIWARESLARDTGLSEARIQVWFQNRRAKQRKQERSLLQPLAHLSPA

PROP1 [16] = biological target: PROP1 (Homo sapiens, UniProt O75360 56-141, R99H)
Chain of PROP1 (Homo sapiens, UniProt O75360 56-141, R99H) (O75360 56-141 R99H): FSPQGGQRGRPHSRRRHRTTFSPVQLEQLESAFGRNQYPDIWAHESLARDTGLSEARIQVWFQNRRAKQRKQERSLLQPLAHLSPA

ALX3 [17] = biological target: ALX3 (Homo sapiens, UniProt O95076 139-225, L168Q)
Chain of ALX3 (Homo sapiens, UniProt O95076 139-225, L168Q) (O95076 139-225 L168Q): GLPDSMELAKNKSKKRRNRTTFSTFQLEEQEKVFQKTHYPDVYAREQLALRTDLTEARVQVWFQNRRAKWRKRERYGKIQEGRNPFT

ALX3 [18] = biological target: ALX3 (Homo sapiens, UniProt O95076 139-225, L168V)
Chain of ALX3 (Homo sapiens, UniProt O95076 139-225, L168V) (O95076 139-225 L168V): as the sequence (O95076 139-225 L168Q) above, with Q30V counted along it

PROP1 [19] = biological target: PROP1 (Homo sapiens, UniProt O75360 56-141, F88S)
Chain of PROP1 (Homo sapiens, UniProt O75360 56-141, F88S) (O75360 56-141 F88S): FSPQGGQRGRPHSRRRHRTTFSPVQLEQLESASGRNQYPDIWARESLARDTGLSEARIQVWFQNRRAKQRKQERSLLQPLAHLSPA

PRRX1 [20] = biological target: PRRX1 (Homo sapiens, UniProt P54821 80-166)
Chain of PRRX1 (Homo sapiens, UniProt P54821 80-166) (P54821 80-166): as the sequence (P54821 80-166 F113S) above, with S34F counted along it

Chain of HESX1 (Homo sapiens, UniProt Q9UBX0 95-180, R165K) (Q9UBX0 95-180 R165K): as the sequence (Q9UBX0 95-180 R109Q) above, with Q15R, R71K counted along it
Chain of HESX1 (Homo sapiens, UniProt Q9UBX0 95-180) (Q9UBX0 95-180): as the sequence (Q9UBX0 95-180 R109Q) above, with Q15R counted along it
Chain of ALX1 (Homo sapiens, UniProt Q15699 118-204, L144R) (Q15699 118-204 L144R): as the sequence (Q15699 118-204) above, with L27R counted along it
Chain of ALX1 (Homo sapiens, UniProt Q15699 118-204, L144V) (Q15699 118-204 L144V): as the sequence (Q15699 118-204) above, with L27V counted along it

TATGGTAA
binding signal (HESX1 [1]): 7.45 upbm affinity estimate (log intensity, higher = more binding, comparable within an allelic series) | binding signal (HESX1 [2]): 7.53 upbm affinity estimate (log intensity, higher = more binding, comparable within an allelic series)

AGAGCTCT
binding signal (HESX1 [1]): 6.34 upbm affinity estimate (log intensity, higher = more binding, comparable within an allelic series) | binding signal (HESX1 [2]): 6.42 upbm affinity estimate (log intensity, higher = more binding, comparable within an allelic series) | binding signal (ALX1 [3]): 6.52 upbm affinity estimate (log intensity, higher = more binding, comparable within an allelic series) | binding signal (ALX1 [4]): 6.57 upbm affinity estimate (log intensity, higher = more binding, comparable within an allelic series) | binding signal (HESX1 [5]): 6.48 upbm affinity estimate (log intensity, higher = more binding, comparable within an allelic series) | binding signal (HESX1 [6]): 6.53 upbm affinity estimate (log intensity, higher = more binding, comparable within an allelic series) | binding signal (HESX1 [7]): 6.38 upbm affinity estimate (log intensity, higher = more binding, comparable within an allelic series) | binding signal (ALX1 [8]): 6.26 upbm affinity estimate (log intensity, higher = more binding, comparable within an allelic series)

CTCTCCAG
binding signal (HESX1 [1]): 6.3 upbm affinity estimate (log intensity, higher = more binding, comparable within an allelic series) | binding signal (ALX4 [9]): 7.91 upbm affinity estimate (log intensity, higher = more binding, comparable within an allelic series) | binding signal (ALX4 [10]): 7.91 upbm affinity estimate (log intensity, higher = more binding, comparable within an allelic series) | binding signal (HESX1 [2]): 6.32 upbm affinity estimate (log intensity, higher = more binding, comparable within an allelic series) | binding signal (HESX1 [5]): 6.51 upbm affinity estimate (log intensity, higher = more binding, comparable within an allelic series) | binding signal (HESX1 [6]): 6.4 upbm affinity estimate (log intensity, higher = more binding, comparable within an allelic series) | binding signal (HESX1 [7]): 6.42 upbm affinity estimate (log intensity, higher = more binding, comparable within an allelic series)

ATGTTAAT
binding signal (HESX1 [1]): 8.98 upbm affinity estimate (log intensity, higher = more binding, comparable within an allelic series) | binding signal (HESX1 [2]): 9.41 upbm affinity estimate (log intensity, higher = more binding, comparable within an allelic series)

CCCAGTGC
binding signal (HESX1 [1]): 6.38 upbm affinity estimate (log intensity, higher = more binding, comparable within an allelic series) | binding signal (ALX4 [9]): 8 upbm affinity estimate (log intensity, higher = more binding, comparable within an allelic series) | binding signal (ALX4 [10]): 8.11 upbm affinity estimate (log intensity, higher = more binding, comparable within an allelic series) | binding signal (HESX1 [2]): 6.3 upbm affinity estimate (log intensity, higher = more binding, comparable within an allelic series) | binding signal (HESX1 [5]): 6.56 upbm affinity estimate (log intensity, higher = more binding, comparable within an allelic series) | binding signal (HESX1 [6]): 6.45 upbm affinity estimate (log intensity, higher = more binding, comparable within an allelic series) | binding signal (HESX1 [7]): 6.56 upbm affinity estimate (log intensity, higher = more binding, comparable within an allelic series)

GAACCCCC
binding signal (HESX1 [1]): 6.29 upbm affinity estimate (log intensity, higher = more binding, comparable within an allelic series) | binding signal (HESX1 [2]): 6.26 upbm affinity estimate (log intensity, higher = more binding, comparable within an allelic series) | binding signal (MSX2 [11]): 9.43 upbm affinity estimate (log intensity, higher = more binding, comparable within an allelic series) | binding signal (MSX2 [12]): 9.41 upbm affinity estimate (log intensity, higher = more binding, comparable within an allelic series) | binding signal (HESX1 [5]): 6.37 upbm affinity estimate (log intensity, higher = more binding, comparable within an allelic series) | binding signal (HESX1 [6]): 6.38 upbm affinity estimate (log intensity, higher = more binding, comparable within an allelic series) | binding signal (MSX2 [13]): 9.53 upbm affinity estimate (log intensity, higher = more binding, comparable within an allelic series) | binding signal (HESX1 [7]): 6.35 upbm affinity estimate (log intensity, higher = more binding, comparable within an allelic series)

GAGCAGCC
binding signal (HESX1 [1]): 6.52 upbm affinity estimate (log intensity, higher = more binding, comparable within an allelic series) | binding signal (ALX4 [9]): 8.07 upbm affinity estimate (log intensity, higher = more binding, comparable within an allelic series) | binding signal (ALX4 [10]): 8.24 upbm affinity estimate (log intensity, higher = more binding, comparable within an allelic series) | binding signal (HESX1 [2]): 6.51 upbm affinity estimate (log intensity, higher = more binding, comparable within an allelic series) | binding signal (HESX1 [5]): 6.47 upbm affinity estimate (log intensity, higher = more binding, comparable within an allelic series) | binding signal (HESX1 [6]): 6.43 upbm affinity estimate (log intensity, higher = more binding, comparable within an allelic series) | binding signal (HESX1 [7]): 6.53 upbm affinity estimate (log intensity, higher = more binding, comparable within an allelic series)

AATTATCT
binding signal (HESX1 [1]): 11.8 upbm affinity estimate (log intensity, higher = more binding, comparable within an allelic series) | binding signal (ALX4 [9]): 13.6 upbm affinity estimate (log intensity, higher = more binding, comparable within an allelic series) | binding signal (PRRX1 [14]): 11.2 upbm affinity estimate (log intensity, higher = more binding, comparable within an allelic series) | binding signal (ALX4 [10]): 12.7 upbm affinity estimate (log intensity, higher = more binding, comparable within an allelic series) | binding signal (HESX1 [2]): 11.8 upbm affinity estimate (log intensity, higher = more binding, comparable within an allelic series) | binding signal (MSX2 [11]): 12.3 upbm affinity estimate (log intensity, higher = more binding, comparable within an allelic series) | binding signal (ALX1 [3]): 11.6 upbm affinity estimate (log intensity, higher = more binding, comparable within an allelic series) | binding signal (ALX1 [4]): 11.3 upbm affinity estimate (log intensity, higher = more binding, comparable within an allelic series) | binding signal (MSX2 [12]): 13.5 upbm affinity estimate (log intensity, higher = more binding, comparable within an allelic series) | binding signal (PROP1 [15]): 11.1 upbm affinity estimate (log intensity, higher = more binding, comparable within an allelic series) | binding signal (HESX1 [5]): 8.47 upbm affinity estimate (log intensity, higher = more binding, comparable within an allelic series) | binding signal (PROP1 [16]): 10.8 upbm affinity estimate (log intensity, higher = more binding, comparable within an allelic series) | binding signal (ALX3 [17]): 10.3 upbm affinity estimate (log intensity, higher = more binding, comparable within an allelic series) | binding signal (HESX1 [6]): 10.2 upbm affinity estimate (log intensity, higher = more binding, comparable within an allelic series) | binding signal (ALX3 [18]): 9.85 upbm affinity estimate (log intensity, higher = more binding, comparable within an allelic series) | binding signal (PROP1 [19]): 7.79 upbm affinity estimate (log intensity, higher = more binding, comparable within an allelic series) | binding signal (MSX2 [13]): 13 upbm affinity estimate (log intensity, higher = more binding, comparable within an allelic series) | binding signal (HESX1 [7]): 7.77 upbm affinity estimate (log intensity, higher = more binding, comparable within an allelic series) | binding signal (ALX1 [8]): 12.1 upbm affinity estimate (log intensity, higher = more binding, comparable within an allelic series) | binding signal (PRRX1 [20]): 13.2 upbm affinity estimate (log intensity, higher = more binding, comparable within an allelic series)

CCATAATA
binding signal (HESX1 [1]): 8.68 upbm affinity estimate (log intensity, higher = more binding, comparable within an allelic series) | binding signal (HESX1 [2]): 8.79 upbm affinity estimate (log intensity, higher = more binding, comparable within an allelic series)

AGCTGCCT
binding signal (HESX1 [1]): 6.48 upbm affinity estimate (log intensity, higher = more binding, comparable within an allelic series) | binding signal (HESX1 [2]): 6.48 upbm affinity estimate (log intensity, higher = more binding, comparable within an allelic series) | binding signal (HESX1 [5]): 6.53 upbm affinity estimate (log intensity, higher = more binding, comparable within an allelic series) | binding signal (HESX1 [6]): 6.48 upbm affinity estimate (log intensity, higher = more binding, comparable within an allelic series) | binding signal (HESX1 [7]): 6.43 upbm affinity estimate (log intensity, higher = more binding, comparable within an allelic series)

TAATTGTA
binding signal (HESX1 [1]): 11.4 upbm affinity estimate (log intensity, higher = more binding, comparable within an allelic series) | binding signal (HESX1 [2]): 11.8 upbm affinity estimate (log intensity, higher = more binding, comparable within an allelic series) | binding signal (MSX2 [11]): 12.5 upbm affinity estimate (log intensity, higher = more binding, comparable within an allelic series) | binding signal (MSX2 [12]): 13.6 upbm affinity estimate (log intensity, higher = more binding, comparable within an allelic series) | binding signal (HESX1 [5]): 8.46 upbm affinity estimate (log intensity, higher = more binding, comparable within an allelic series) | binding signal (HESX1 [6]): 10.1 upbm affinity estimate (log intensity, higher = more binding, comparable within an allelic series) | binding signal (MSX2 [13]): 13.3 upbm affinity estimate (log intensity, higher = more binding, comparable within an allelic series) | binding signal (HESX1 [7]): 7.75 upbm affinity estimate (log intensity, higher = more binding, comparable within an allelic series)

GAGTCGCC
binding signal (HESX1 [1]): 6.49 upbm affinity estimate (log intensity, higher = more binding, comparable within an allelic series) | binding signal (ALX4 [9]): 8.18 upbm affinity estimate (log intensity, higher = more binding, comparable within an allelic series) | binding signal (ALX4 [10]): 8.37 upbm affinity estimate (log intensity, higher = more binding, comparable within an allelic series) | binding signal (HESX1 [2]): 6.48 upbm affinity estimate (log intensity, higher = more binding, comparable within an allelic series) | binding signal (HESX1 [5]): 6.47 upbm affinity estimate (log intensity, higher = more binding, comparable within an allelic series) | binding signal (HESX1 [6]): 6.56 upbm affinity estimate (log intensity, higher = more binding, comparable within an allelic series) | binding signal (HESX1 [7]): 6.36 upbm affinity estimate (log intensity, higher = more binding, comparable within an allelic series)

AGAGGCAC
binding signal (HESX1 [1]): 6.29 upbm affinity estimate (log intensity, higher = more binding, comparable within an allelic series) | binding signal (ALX4 [9]): 8.1 upbm affinity estimate (log intensity, higher = more binding, comparable within an allelic series) | binding signal (ALX4 [10]): 8.02 upbm affinity estimate (log intensity, higher = more binding, comparable within an allelic series) | binding signal (HESX1 [2]): 6.48 upbm affinity estimate (log intensity, higher = more binding, comparable within an allelic series) | binding signal (HESX1 [5]): 6.44 upbm affinity estimate (log intensity, higher = more binding, comparable within an allelic series) | binding signal (HESX1 [6]): 6.5 upbm affinity estimate (log intensity, higher = more binding, comparable within an allelic series) | binding signal (HESX1 [7]): 6.64 upbm affinity estimate (log intensity, higher = more binding, comparable within an allelic series)

ATTATTTG
binding signal (HESX1 [1]): 8.97 upbm affinity estimate (log intensity, higher = more binding, comparable within an allelic series) | binding signal (HESX1 [2]): 8.9 upbm affinity estimate (log intensity, higher = more binding, comparable within an allelic series)

GCCGGCGA
binding signal (HESX1 [1]): 6.47 upbm affinity estimate (log intensity, higher = more binding, comparable within an allelic series) | binding signal (PRRX1 [14]): 9.26 upbm affinity estimate (log intensity, higher = more binding, comparable within an allelic series) | binding signal (HESX1 [2]): 6.42 upbm affinity estimate (log intensity, higher = more binding, comparable within an allelic series) | binding signal (HESX1 [5]): 6.45 upbm affinity estimate (log intensity, higher = more binding, comparable within an allelic series) | binding signal (HESX1 [6]): 6.41 upbm affinity estimate (log intensity, higher = more binding, comparable within an allelic series) | binding signal (HESX1 [7]): 6.43 upbm affinity estimate (log intensity, higher = more binding, comparable within an allelic series) | binding signal (PRRX1 [20]): 9.42 upbm affinity estimate (log intensity, higher = more binding, comparable within an allelic series)
